About 8,600 (12%) of roughly 69,000 compounds showed an effect of 50% or more. For the sample, strong results were picked, then their nearest neighbours and some compounds at random.
tested on: Plasmodium berghei; assay: Screen against P. berghei liver stage (PbLuc), transformed with Luciferase, at 10uM; type: functional, HepG2; conditions: tested at 10 uM

SMILES | INHIBITION [%]
Cc1nc2cc(=O)[nH]n2c(C)c1CC(=O)Nc1cn[nH]c1 | 53.9
COc1cc(CNCCn2cccn2)c2c(c1)CC(C)O2 (centres undefined) | 75.2
COCCNCc1cc2ccc(C)c(C)c2[nH]c1=O | 1.475
CC(C)CS(=O)(=O)N1C[C@@H]2C[C@H](C(=O)N3CCN(C)CC3)[C@H](C1)O2 | -1.28
CC(C)N(Cc1ccccn1)C(=O)CCC(=O)c1ccccc1 | 34.1
Cc1nsc(N2CCN(C(=O)Nc3cccc(F)c3)CC2)n1 | 68.3
N#Cc1ccc(Cl)cc1NCC1CC1 | 47.7
COCC1CN(Cc2ccc(F)cc2)Cc2nnn(CC3CC3)c21 (centres undefined) | -9.54
CCCN(C)C(=O)c1ccc2c(c1)[nH]c(=O)n2CCOCC | 3.47
CC(=O)N1[C@H](CN(C)C)C[C@@H]2CN(C(=O)c3cnc(C)cn3)CC[C@@H]21 | -50.4
Fc1cccc(-c2nccnc2C2CCCNC2)c1 (centres undefined) | 8.72
CN(C)Cc1nc(C(=O)N2CCCC(COc3ccc(F)cc3)C2)cs1 (centres undefined) | 15.7
Cc1cccc(CN2CC[C@H]3[C@H]2CCN3C(=O)c2cnn(C)c2)n1 | -0.554
Cc1ncc(C(=O)N2CCC(C(=O)NC3CCCC3)C2)c(C)n1 (centres undefined) | 19.3
Cn1ncc(N2CCOC(CCNC(=O)CO)C2)cc1=O (centres undefined) | 25.8
Cc1nnsc1CN1CC[C@@](O)(C2CCC2)[C@H](C)C1 | 66.7
O=C(C1CC(F)(F)C1)N1C[C@@H]2CN(Cc3ccoc3)CCO[C@@H]2C1 | -35.1
Cc1nc(C2CCCN2CCC(=O)N2CCc3ccccc32)no1 (centres undefined) | 5.03
Cc1nn(C)cc1S(=O)(=O)N(CCc1ccccc1)Cc1ccn(C)n1 | 26.75
Cc1nc(CN2CCc3ncnc(-c4ccccc4)c3CC2)cs1 | 6.6
CCOCCCC(=O)NCc1cn2cc(Br)ccc2n1 | 11.1
Cc1ccc(-c2nc(CN3CCOC(Cn4cccn4)C3)no2)cc1 (centres undefined) | -13.5
Fc1cccc(Cl)c1CNCCCOc1ccccn1 | 2.61
CS(=O)(=O)NC1CCN(C(=O)c2cnc(-c3cccnc3)nc2)CC1 | -32.8
CN(Cc1cccnc1)C[C@@H]1OC[C@H]2CN(Cc3ccco3)CC[C@H]21 | 8.03
CCCC(=O)N1CCN(CC(O)COCC)CC1 (centres undefined) | -2.53
CN(CCCNC(=O)C1CCc2cn[nH]c2C1)c1ccccc1 (centres undefined) | 24.3
Cc1cc(NCC2CCCO2)cc(=O)n1C (centres undefined) | 29.3
O=C1N(CC2CCCCC2)CCCC1(O)CN1CCc2[nH]ncc2C1 (centres undefined) | 68.8

Source: ChEMBL document CHEMBL4513216, “Probing the Open Global Health Chemical Diversity Library for Multistage-Active Starting Points for Next-Generation Antimalarials” (ACS Infect Dis, 2020)
